Measurements reported in PubChem BioAssay AID720519 (National Center for Advancing Translational Sciences (NCATS), 2013).
Inconclusive results are not listed. The source made the active and inactive calls. Calls come from the whole dose curve; as a rule, active = well fitted activation curve with a large enough effect; inconclusive = small, poorly fitted or top-dose-only effect; inactive = flat fitted curve, though single readings scatter.

Assay: qHTS for Inhibitors of Cell Surface uPA Generation: Confirmatory Assay for Cherry-picked Compounds
Details: cell surface uPA activity generation, qHTS confirmation; series mostly up to 115 µM
Procedure, shortened: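 RAW 264.7 cells at 4000/well, incubated overnight, then treated with compounds. After 24 h at 37 C, viability was read by ATPlite luminescence. An increase in signal indicates blocked uPA-dependent LF entry.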

Potency, inactive:
O=C(c1ccc(NC(=S)NCc2ccc(Cl)cc2)cc1)N1CCCCC1
CCN(CC)S(=O)(=O)c1ccc(C(=O)Nc2cccc(C)c2)cc1
CSc1ccccc1OCc1cc(C(=O)NCCCn2nc(C)cc2C)no1
CC(=O)NC(=S)Nc1ccc([N+](=O)[O-])cc1C
C[N+]1(CC(O)c2ccccc2)CCCCCC1 (stereo not given)
Cc1cc(=O)n2nc(N3CCCC(C(=O)NCc4ccc(Cl)cc4)C3)sc2n1 (stereo not given)
O=C(c1cc([N+](=O)[O-])cc([N+](=O)[O-])c1)N(c1ccccn1)c1ccccn1
Cc1cccc(-c2nc(CS(=O)CC(=O)NCc3cccs3)c(C)o2)c1 (stereo not given)
Cc1[nH]c2ccccc2c1C(=O)COC(=O)c1cccc(S(=O)(=O)N2CCCCC2)c1
COC(=O)c1ccc(N2CCN(c3ccccc3)CC2)c(NC(=O)C2CC2)c1
COc1ccc(CN2CCNC(=O)C2CC(=O)NCC2CCOCC2)cc1C (stereo not given)
O=[N+]([O-])c1ccc(C[n+]2cccc(O)c2)cc1
Cc1nc(NC2CCCCC2)c2nnn(Cc3ccccc3Cl)c2n1
O=c1[nH]c(SCc2cccc(Cl)c2)nc2ccccc12
COC(=O)c1cc(CNC(=O)c2ccc(N3CCCC3)c([N+](=O)[O-])c2)ccc1OC
CCOCCOc1cc(NCc2ccccc2)c2ncn(C(C)C)c2c1
O=C(NC1CCCCC1)C(c1ccco1)N(C(=O)c1csnn1)c1cccc(Cl)c1 (stereo not given)
CCCc1nc2c(=O)n(C)c(=O)[nH]c2n1CCC
Cc1ccc(N2C(=O)CC(N3CCN/C3=C3\CC/C(=C\c4ccccc4)C3=O)C2=O)cc1 (stereo not given)
Cc1cc(C)c(NC(=O)Cn2nnc(C(=O)NCc3ccc4c(c3)OCO4)c2N)c(C)c1
